Drawing on PubChem BioAssay (NCI), this text covers growth for eight compounds.

About 83,000 compounds went through this panel and 20% of them were active in at least one assay; those are over-represented in the sample as a whole.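 Growth was measured after 48 h exposure to one concentration of compound in 96-well plates. Values under 10 count as active.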 Unmarked numbers belong to inactive results. Calls of active or inactive are those of the source.

Common to all, as to test: NCI-60 one-dose screen, 48 h (100 = growth as untreated, 0 = no growth, -100 = all killed)
Common to all, as to settings: 10 µM

The subject of experiment [1] is HCT-15 colon.
In experiment [2] the test system is HT29 colon.
Experiment [3] deals with SNB-75 CNS.
The subject of experiment [4] is SNB-19 CNS.
Experiment [5] concerns U251 CNS.
The subject of experiment [6] is PC-3 prostate.
For experiment [7], the system named is SK-MEL-5 melanoma.
In experiment [8] the test system is UACC-62 melanoma.
Experiment [9] deals with LOX IMVI melanoma.
Experiment [10] concerns SK-MEL-28 melanoma.
Experiment [11] concerns SK-MEL-2 melanoma.
The test system of experiment [12] is EKVX NSCLC.
The subject of experiment [13] is UO-31 renal.
Experiment [14] deals with TK-10 renal.
For experiment [15], the system named is ACHN renal.
Experiment [16] deals with CAKI-1 renal.
For experiment [17], the system named is A498 renal.
Experiment [18] relates to CCRF-CEM leukemia.
Experiment [19] concerns MOLT-4 leukemia.
Experiment [20] deals with SN12C renal.

Take `COc1ccc(C(=O)Nc2sc3c(c2C#N)CCC(=O)C3)cc1C(F)(F)F`: the growth in experiment [1] was -69.8% (active); in [2], -31.4% (active); in experiment [3], -15.2% (active); in experiment [4], -5.9% (active); in [5], 3.33% (active); in experiment [6] it was 8.45% (active). Further, the growth in experiment [7] was -92.2% (active); in [8] it was -25.5% (active); in experiment [9], -15% (active); in experiment [10], -12.6% (active); in [11], -17.6% (active); in experiment [12], -0.293% (active). Also, the growth in [13] is -18.2% (active); in experiment [14], 15.1%; in experiment [15], -29.9% (active); in experiment [16], -28.1% (active); in experiment [17], 63.3%; in experiment [18], 5.05% (active). Besides, the growth in experiment [19] was 3.42% (active).

Turning to `N#Cc1c(NC(=O)c2ccc(C(F)(F)F)cc2)sc2c1CCC(=O)C2`, the growth in experiment [1] was -66.1% (active); in experiment [2], 8.13% (active); in experiment [3], -44.9% (active); in [4] it was -42.2% (active); in experiment [5], -66.3% (active); in experiment [6], -9.55% (active). Further, the growth in experiment [7] was -97.7% (active); in [8] it was -82.7% (active); in experiment [9], -86.8% (active); in experiment [10], -88.2% (active); in experiment [11] it was -57.9% (active); in [12] it was -42.6% (active). Moreover, the growth in [13] is -99.9% (active); in experiment [14], -53.7% (active); in experiment [15], -100% (active); in [16] it was -21.7% (active); in [17], 2.58% (active); in experiment [18], 7.92% (active). For the same compound, the growth in experiment [19] is 9.79% (active).

Regarding `Cc1cccc2cc(-c3cc(-c4ccccc4)nc(=S)[nH]3)c(Cl)nc12`, the growth in experiment [1] was 53.2%; in experiment [2], 86.5%; in [3], 103%; in experiment [4] it was 82.2%; in [5], 99.1%; in experiment [6], 72.5%. The growth in experiment [7] was 23.6%; in [8], 37.5%; in experiment [9], 66.9%; in [10], 59.8%; in [11] it was 27.8%; in experiment [12], 76.5%. Also, the growth in experiment [20] is 89.2%; in experiment [14], 136%; in experiment [15], 78.1%; in experiment [16], 76.2%; in experiment [17], 99%; in experiment [18] it was 66.2%. In experiment [19], the growth was 43.6%.

With `C/C(=C\CSc1ccccc1C(=O)O)CCCC(C)CCCC(C)CCCC(C)C` (configuration not stated), the growth in experiment [1] is 21.5%; in [2], 59.4%; in [3], 114%; in [4], 80.4%; in experiment [5], 46.8%; in experiment [6] it was 41%. The growth in [7] was 24.8%; in experiment [8], 42.5%; in [9], 26.3%; in experiment [10], 71.5%; in [11], -12% (active); in experiment [12] it was 43.3%. Also, the growth was 49.5% in experiment [13]; 87.7% in experiment [14]; 37.5% in experiment [15]; 45.1% in experiment [16]; 97.4% in experiment [17]; 29.8% in [18]. For the same compound, in experiment [19], the growth was 16.3%.

As to `CONC[C@]1(C)C=C2C(=O)[C@](C)(O)C3(CC3)C(C)=C2[C@H]1O`, the growth is -24.4% (active) in experiment [1]; -12% (active) in [2]; -80.9% (active) in experiment [3]; -10.7% (active) in experiment [4]; 3.39% (active) in experiment [5]; 3.46% (active) in experiment [6]. For the same compound, the growth in experiment [7] was -37.4% (active); in experiment [8], -90% (active); in experiment [9], -67.3% (active); in experiment [10] it was -73.2% (active); in experiment [11], -100% (active); in [12], -45.3% (active). For the same compound, the growth was -24.8% (active) in experiment [13]; 7.09% (active) in [14]; -25.7% (active) in experiment [15]; -0.623% (active) in experiment [16]; -29.7% (active) in [17]; 4.58% (active) in experiment [18]. Further, the growth in experiment [19] is -13.9% (active).

With `O=C1Nc2ccc(Cl)cc2/C1=C/c1ccc(OCc2ccccn2)cc1`, the growth was 35.7% in experiment [1]; 67.5% in experiment [2]; 113% in [3]; 50.7% in experiment [4]; 23.7% in experiment [5]; 62.1% in experiment [6]. Further, the growth in experiment [7] is 89.5%; in [8] it was 66.7%; in experiment [9] it was 56.5%; in [10] it was 100%; in experiment [11], 111%; in experiment [12] it was 65.7%. For the same compound, the growth was 59.6% in [13]; 90.1% in experiment [14]; 57% in experiment [15]; 61.6% in experiment [16]; 45.1% in experiment [17]; 83.2% in [18]. Besides, the growth in experiment [19] is 46.8%.

For the compound `CN1CCN(c2ccc(C(=O)/C=C/c3cc(Br)ccc3F)cc2)CC1`, the growth in experiment [1] is -22.6% (active); in experiment [2], -13.2% (active); in [3] it was 40.1%; in [4] it was 56.5%; in experiment [5], 23.8%; in experiment [6], 37.1%. Also, the growth was 18.6% in experiment [7]; 64% in experiment [8]; -91.8% (active) in experiment [9]; 90.8% in experiment [10]; 107% in experiment [11]; 55.7% in [12]. Besides, the growth in experiment [13] is 44.2%; in experiment [14] it was 88.6%; in [15], 63.7%; in experiment [16], 50%; in experiment [17] it was 107%; in experiment [18], -11.4% (active). In addition, in experiment [19], the growth is 24%.

As to `Cc1cccc2cc(-c3cc(-c4ccccc4)nc(=O)[nH]3)c(Cl)nc12`, the growth in experiment [1] is 64.1%; in [2], 107%; in experiment [3] it was 89.1%; in [4], 68%; in experiment [5], 62.6%; in experiment [6] it was 77.6%. For the same compound, the growth was 96.3% in [7]; 80.1% in experiment [8]; 54.1% in [9]; 103% in experiment [10]; 102% in experiment [11]; 84.6% in experiment [12]. Also, the growth was 84% in experiment [20]; 110% in experiment [14]; 91.8% in [15]; 87.2% in experiment [16]; 94.5% in experiment [17]; 8.46% (active) in experiment [18]. The growth in experiment [19] was 61.3%.
